# Measurements published in PubChem BioAssay.
# This is one part of the list. The source made the active and inactive calls.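 How the source made its calls: active means drop in membrane potential signal beyond 5 SD of the control wells in both duplicate plates; inactive means the rest.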
# Tested on: TRPC4 (transient receptor potential cation channel C4), mouse
# Experiment: DAMGO-evoked mouse TRPC4 response blockade – cell-based, second screen, HEK293 TRPC4/mu-opioid, membrane potential dye, selectivity assay for TRPC6 modulator project, confirmation (AID 488928);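 further: TRPC4 counter screen for TRPC6 hits run under conditions tuned for TRPC6 not TRPC4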
# Conditions: membrane potential dye fluorescence, at 10 µM, stimulated with maximal-effect DAMGO; stronger effect = higher value
compound,measurement,value
CC1(C)Cc2c(C#N)c(N3CCNCC3)nc(-c3ccco3)c2CS1,inhibition,76.5% (active)
